HGIII-sPLA2 inh – human group III sPLA2 inhibitors, primary screen, biochemical, QFRET, BODIPY PC-A2 liposome substrate. QFRET BODIPY PC-A2 liposome hydrolysis, fluorescence. 0.56% of 370,000 active. AID 743126, 2013. inhibition, % at 12.2 µM;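 active means inhibition above mean plus 3 SD of compounds lying within the high and low control bounds, cut at about 19% in these data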;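 further: 0% = median of test compound wells and 100% = no enzyme DMSO wells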
Target sequence (Q9NZ20 whole entry, looked up): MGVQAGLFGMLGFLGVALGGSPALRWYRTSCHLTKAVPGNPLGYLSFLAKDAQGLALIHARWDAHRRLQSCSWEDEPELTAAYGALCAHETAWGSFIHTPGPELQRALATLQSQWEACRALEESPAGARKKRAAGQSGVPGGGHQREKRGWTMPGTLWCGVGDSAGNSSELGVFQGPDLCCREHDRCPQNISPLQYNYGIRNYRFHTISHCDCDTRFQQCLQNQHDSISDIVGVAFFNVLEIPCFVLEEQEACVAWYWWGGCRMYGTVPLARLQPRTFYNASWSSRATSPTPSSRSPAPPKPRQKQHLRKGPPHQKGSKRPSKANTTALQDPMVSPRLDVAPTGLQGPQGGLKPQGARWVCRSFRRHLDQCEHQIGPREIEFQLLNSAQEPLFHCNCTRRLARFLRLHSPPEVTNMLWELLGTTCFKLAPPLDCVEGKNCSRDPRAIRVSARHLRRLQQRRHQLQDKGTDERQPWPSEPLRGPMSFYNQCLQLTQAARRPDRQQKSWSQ
AI-2 QS mod – Vibrio harveyi AI-2 quorum sensing modulators, primary screen, JMH597 strain, luminescence/OD600 ratio; activity change, % at 7.5 µM; Vibrio harveyi JMH597 AI-2 luminescence/OD600 ratio, 9 h; active compounds read low; strain lacks LuxN and CqsS sensors; 0 = neutral-control median; 0.4% of 300,000 active; in the data active means activity change below about -75%, passing the limit was not always enough;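 further: luminescence divided by OD600 gain over 9 h not by final OD600 alone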
ARNT TACC3 PPI – disruptors of ARNT/TACC3 protein interaction, primary screen, biochemical, AlphaScreen, single concentration. Transforming acidic coiled-coil-containing protein 3 (Homo sapiens), Q9Y6A5. AlphaScreen His-ARNT PAS-B/GST-TACC3 binding, luminescence; TACC3 fragment carries E629A point mutation. inhibition, % at 9.99 µM. 0.66% of 390,000 active. AID 623870, 2012;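 active means mean inhibition of replicates at least 50% and at least half of replicates each reaching 50%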;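 further: 0% = complete ARNT plus TACC3 wells and 100% = ARNT alone without TACC3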
Rin1-Abl PPI inh – inhibitors of Rin1-Abl protein binding, primary screen, biochemical, TR-FRET. Tyrosine-protein kinase ABL1 (Homo sapiens) + Ras and Rab interactor 1 (Homo sapiens), …. AID 588664, 2011. 0.4% of 360,000 active. inhibition, % at 7.35 µM; in the data active means inhibition above about 5%, passing the limit was not always enough
hGIII sPLA2 conf – human group III sPLA2 inhibitors, confirmation, biochemical, QFRET, triplicate; inhibition, % at 12.2 µM; 34% of 2,000 active; recombinant hGIII-sPLA2, BODIPY PC-A2 QFRET fluorescence; shares compounds with HGIII-sPLA2 inh;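 active means mean inhibition across triplicates above the hit cutoff set in the earlier primary screen, cut at about 19% in these data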;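 further: 0% = enzyme with DMSO and 100% = DMSO wells lacking enzyme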
535nm interf – 535nm fluorescence optical interference, confirmation, artefact control for HGIII-sPLA2 inhibitor project, biochemical, QFRET; shares compounds with HGIII-sPLA2 inh; BODIPY FL product fluorescence interference; inhibition, % at 12.2 µM; 8.5% of 2,000 active;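 active means average inhibition above the solvent-only control mean plus 3 SD, cut at about 6% in these data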;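 further: 0% = DMSO with substrate plus product and 100% = DMSO with substrate alone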
An asterisk follows results filed as active; u = inconclusive; x = no result given; ! = not active in a repeat. A selection: hits, their analogues and other compounds. The true share with any hit is near 1.5%.

SMILES | HGIII-sPLA2 inh | AI-2 QS mod | ARNT TACC3 PPI | Rin1-Abl PPI inh | hGIII sPLA2 conf | 535nm interf
N#Cc1ccc(C(=O)Nc2nc3ccccc3[nH]2)cc1 | 23* | 34 | -28 | -2 | 19 | 0
O=C(C[C@@H]1CC[C@H](NC(=O)c2cccc(F)c2)[C@H](CO)O1)Nc1nccs1 | x | x | 1 | x | x | x
O=C(O)c1ccc2c(c1)C1C=CCC1C(c1ccncc1)N2 (stereo not drawn) | -1 | 8 | 0 | -2 | x | x
COc1ccc(S(=O)(=O)N(C)C[C@@H]2Oc3ncc(C#CC4(O)CCCC4)cc3C(=O)N([C@@H](C)CO)C[C@H]2C)cc1 | x | x | -4 | x | x | x
CC(C)(C)Nc1nc(Cl)nc(NC(C)(C)C)n1 | 23* | -4 | 1 | -2 | 10 | -10
COCC(=O)Nc1ccc2c(c1)OC[C@@H](C)N(C)C[C@H](C)[C@H](OC)CN(C)C2=O | x | x | 8 | x | x | x
CC(C)C(N)c1csc(Nc2ccc(C(F)(F)F)cn2)n1 (stereo not drawn) | 23* | x | x | 0 | 12 | -10
COc1ccc(S(=O)(=O)N(C)C[C@@H]2Oc3ccc(NC(=O)C4CC4)cc3C(=O)N([C@@H](C)CO)C[C@@H]2C)cc1 | x | x | -3 | x | x | x
O=C(CCN1C(=O)/C(=C\c2ccccc2)SC1=S)NNC(=O)c1ccccc1O | 25* | 17 | -2 | -6 | 16 | -5
O=C(NN=Cc1ccc(O)c(O)c1)c1ccccc1 | x | x | x | 7 | x | x
CCCN(C)C[C@H]1Oc2ncc(C#CCC(C)C)cc2C(=O)N([C@@H](C)CO)C[C@@H]1C | x | x | -2 | x | x | x
COC(=O)c1c(C)cc(C)n2c1nc1ccccc12 | 22* | 19 | x | -4 | 6 | -6
CNC[C@H]1Oc2cc(C#Cc3ccc(OC)cc3)ccc2S(=O)(=O)N([C@@H](C)CO)C[C@@H]1C | x | x | 9 | x | x | x
O=C(NNC(=S)Nc1ccc(Cl)c(Cl)c1)c1ccccn1 | 32* | u | 75* | 0 | 42* | 6.5*
COc1cc(OC)c(OC)cc1/C=N/NC(=O)c1ccc2nc[nH]c2c1 | -1 | 23 | 4 | -5 | x | x
COc1cccc(C=NNC(=S)NC2CC3CCC2C3)c1O (stereo not drawn) | 26* | x | x | x | 31* | 7.8*
COc1ccc(Cc2nc(-c3ccncc3)no2)cc1 | -3 | -7 | 2 | -3 | x | x
Cc1cc(=O)oc(C)c1C(=O)Nc1ccccc1F | 26* | 6 | -5 | 1 | 1 | -8
CN1C(=O)c2cc(NC(=O)Nc3ccccc3)ccc2OC[C@@H]2O[C@@H](CC(=O)NC3CCC3)CC[C@H]21 | x | x | 5 | x | x | x
Cc1[nH]c(N=Nc2ccccc2)nc1N=Nc1ccccc1 | 25* | 5 | 16 | -3 | 17 | 9.0*
O=C(Cc1ccccc1)Nc1nccs1 | 0 | -3 | -2 | 1 | x | x
Cc1cc(C(=O)N/N=C/c2cccc([N+](=O)[O-])c2)c(C)n1-c1ccccc1 | -17 | 39 | -4 | 1 | x | x
CC(C)NC(=O)N(C)C[C@H]1Oc2ncc(C#CC3CCCC3)cc2C(=O)N([C@@H](C)CO)C[C@@H]1C | x | x | -6 | x | x | x
c1ccc(-c2csc(-c3ccc(-c4csnn4)cc3)n2)cc1 | 21* | 14 | -5 | -3 | -1 | -1
O=C(O)c1cc(O)c2c(c1)[C@H]([C@H]1c3cc(C(=O)O)cc(O)c3C(=O)c3c(O[C@@H]4O[C@H](CO)[C@@H](O)[C@H](O)[C@H]4O)cccc31)c1cccc(OC3O[C@H](CO)[C@@H](O)[C@H](O)[C@H]3O)c1C2=O (stereo partly drawn) | 27* | 19 | 8 | 12 | 3 | 1
SMILES | HGIII-sPLA2 inh | AI-2 QS mod | ARNT TACC3 PPI | Rin1-Abl PPI inh | hGIII sPLA2 conf | 535nm interf
COCCn1c(=NC(=O)c2ccc(S(=O)(=O)N3CCCc4ccccc43)cc2)sc2cc(S(C)(=O)=O)ccc21 | 20* | 3 | -3 | 1 | -8 | -1
O=C(Nc1cccc(N2C(=O)C=CC2=O)c1)c1cccs1 | -3 | u | -4 | 2 | x | x
Cc1cc(C)[n+]2n1C(=O)C(c1ccccc1)=C2[O-] | 21*! | 7 | 1 | -4 | 5 | 0
O=C(C[C@@H]1CC[C@H]2[C@@H](COC[C@H](O)CN2C(=O)C2CCCC2)O1)NCc1ccncc1 | x | x | -29 | x | x | x
COc1ccccc1NC(=O)N[C@@H]1C=C[C@H](CC(=O)N2CCC(Cc3ccccc3)CC2)O[C@H]1CO | x | x | -16 | x | x | x
O=C(OC[C@@H]1CCCN2CCCC[C@H]12)c1cc2ccccc2oc1=O | 20* | -4 | 2 | -2 | 2 | -7
CCOc1ccc(C(=O)NC(=S)Nc2ncccc2C)cc1[N+](=O)[O-] | 20* | 11 | 10 | 0 | 10 | -8
Cc1ccc(C)c(NC(=S)N/N=C/C(C)c2ccccc2)c1 (stereo not drawn) | 22* | 14 | -4 | 1 | 14 | 0
Oc1c(C=C2N=c3ccccc3=N2)sc(=S)n1C1CCCCC1 | 20*! | 28 | 8 | -3 | -5 | -1
NC(=O)C1CCN(c2nc(-c3ccc(Br)cc3)cs2)CC1 | 23* | 8 | x | -1 | 14 | 0
COCCNC(=O)c1cc2c(c(-c3cccc(-c4cccc(F)c4)c3)n1)[C@H](CCO)N(S(=O)C(C)(C)C)C2 (stereo partly drawn) | x | x | 2 | x | x | x
Cc1cccc(NC(=S)NCc2ccc3c(c2)cc(C)n3C)c1C | 20* | 32 | 4 | -1 | 5 | 1
CC1CCCN(C(C(=O)NC2CCCCC2)c2cc3c(cc2[N+](=O)[O-])OCO3)C1 (stereo not drawn) | 20* | -12 | x | 0 | 2 | -16
CCc1c(C)nc(SCC(=O)N2CC(C)OC(C)C2)[nH]c1=O (stereo not drawn) | 12 | 33 | -2 | 3 | x | x
COc1ccc(C(NC(=O)c2cccnc2)c2cc(Cl)c3cccnc3c2O)cc1OC (stereo not drawn) | 4 | -9 | 29 | 7 | x | x
O=C(NNc1nc(-c2ccc(F)cc2)cs1)c1ccccc1 | 29* | 23 | 1 | -5 | 40* | 8.1*
O=C(CNC1CCCC1)Nc1cc(Cl)ccc1[N+](=O)[O-] | 21* | 10 | 37 | 2 | 14 | -5
CCOC(=O)c1sc2ncc([N+](=O)[O-])cc2c1N | 4 | 2 | 7 | -7 | x | x
C/C=C/c1ccc([C@@H]2[C@@H](CO)N(Cc3ccccn3)[C@H]2CNC(=O)CC)cc1 | x | x | 3 | x | x | x
O=C(O)/C=C/C(=O)Nc1ccc(C2(c3ccc(NC(=O)/C=C/C(=O)O)cc3)c3ccccc3-c3ccccc32)cc1 | 22* | 13 | -1 | -2 | -12 | -4

Bioassay records (PubChem)
